Hits are enriched below; roughly 1.6% of the tested compounds scored in any of these assays.
Rce1 inhib: yeast Ras-converting enzyme inhibition. Q03530. AID 2563. 0.27% of 290,000 active. yeast membranes, quenched prenylated peptide cleavage fluorescence. calls only;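 active = fall in fluorescence gain of 50% or more versus controls, with final raw signal at or below 3038400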
NPR2 activator: GC-B (human) receptor activation | HEK293-GC-B cells, CNP EC30, cGMP TR-FRET; 0% at EC30 CNP, 100% saturating CNP | activation, % at 10 µM | 0.11% of 370,000 active | P20594;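 active = activation at 10 µM reaching about 35% in either raw or pattern-adjusted values, limit read from the data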
Target sequence (P20594 whole entry, looked up): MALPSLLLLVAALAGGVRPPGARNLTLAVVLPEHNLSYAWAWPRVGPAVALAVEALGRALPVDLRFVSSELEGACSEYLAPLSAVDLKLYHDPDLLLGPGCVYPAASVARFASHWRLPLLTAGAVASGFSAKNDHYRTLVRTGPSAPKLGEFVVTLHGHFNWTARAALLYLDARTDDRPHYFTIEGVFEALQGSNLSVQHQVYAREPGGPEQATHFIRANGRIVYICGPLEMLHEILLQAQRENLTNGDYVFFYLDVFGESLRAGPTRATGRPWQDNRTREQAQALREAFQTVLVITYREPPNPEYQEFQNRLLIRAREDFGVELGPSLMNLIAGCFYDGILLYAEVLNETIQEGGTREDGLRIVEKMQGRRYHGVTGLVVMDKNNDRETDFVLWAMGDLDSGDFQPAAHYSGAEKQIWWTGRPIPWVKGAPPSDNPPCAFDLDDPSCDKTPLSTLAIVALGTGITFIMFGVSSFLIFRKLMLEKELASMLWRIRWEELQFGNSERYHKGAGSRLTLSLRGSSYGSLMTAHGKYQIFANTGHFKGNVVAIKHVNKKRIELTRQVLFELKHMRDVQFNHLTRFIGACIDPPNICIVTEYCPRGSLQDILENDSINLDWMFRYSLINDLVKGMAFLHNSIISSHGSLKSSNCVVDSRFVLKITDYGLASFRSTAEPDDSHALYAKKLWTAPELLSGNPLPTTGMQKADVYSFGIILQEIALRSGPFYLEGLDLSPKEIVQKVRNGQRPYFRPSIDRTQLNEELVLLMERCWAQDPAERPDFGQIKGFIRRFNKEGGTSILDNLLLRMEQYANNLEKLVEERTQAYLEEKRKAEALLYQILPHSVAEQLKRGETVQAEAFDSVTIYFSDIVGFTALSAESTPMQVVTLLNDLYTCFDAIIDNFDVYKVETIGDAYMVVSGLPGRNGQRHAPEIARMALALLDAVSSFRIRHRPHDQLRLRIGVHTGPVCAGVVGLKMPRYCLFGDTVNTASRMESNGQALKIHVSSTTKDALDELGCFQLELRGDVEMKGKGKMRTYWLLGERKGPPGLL
Efflux pump mplx: inhibitors of Candida antifungal efflux pumps expressed in yeast; 0.44% of 330,000 active; S. cerevisiae Candida pump triplex, Nile Red efflux; AID 485275; inhibition, % at 10 µM;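 active = plate passing quality check with inhibition over a set limit, or well fluorescence over plate mean plus 4 SD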;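 also: Nile Red retained in pooled yeast measured as flow cytometry median fluorescence; higher means more Nile Red kept so more efflux inhibition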
V-ATPase pH: alters yeast V-ATPase proton transport. S. cerevisiae, pHLuorin cytosolic pH fluorescence. response, % at 10 µM. 0.37% of 350,000 active. AID 504577; in the data active = response mostly above about 7.3%, no sharp cut-off; inactive = mostly below about 5.4%; also: actives read high
NSD2 HMT inh: NSD2 (human) methyltransferase inhibition | NSD2 peptide methylation, AlphaScreen, 120 min | inhibition, % at 12.5 µM | 0.54% of 310,000 active | O96028; in the data active = inhibition above about 50%
NPR1 activator: GC-A (human) enzyme activation | 0.14% of 370,000 active | HEK293 GC-A cells, cGMP TR-FRET, EC30 ANP; 0% at EC30 ANP, 100% saturating ANP | activation, % at 10 µM; in the data active = activation above about 40%
Numbers stand for hits; 0 = inactive; - = no result given; + = active, no number.

SMILES	Rce1 inhib	NPR2 activator	Efflux pump mplx	V-ATPase pH	NSD2 HMT inh	NPR1 activator
COc1ccc(/C=N/N=C(/N)N[N+](=O)[O-])c(OC)c1	0	0	0	0	0	0
Cc1nccc2c1[nH]c1ccccc12	+	0	0	0	0	0
O=C(COc1ccc2ccc(=O)oc2c1)N1CCC(C(=O)O)(c2ccccc2)CC1	+	0	0	0	-	0
c1ccc(Cc2cnc(N3CCNCC3)nc2)cc1	-	0	-	-	-	0
CCOC(=O)CC[C@@H]1CC[C@]2(CCCN(Cc3ccncc3)C2)O1	-	0	-	-	-	0
c1ccc(CCCN2CCN(CCOC(c3ccccc3)c3ccccc3)CC2)cc1	+	0	0	0	-	0
c1ccc(CCN2CCC3CCNC3C2)cc1 (stereo not drawn)	-	0	-	-	-	0
Cc1oc(-c2cccs2)nc1CSCC(=O)N1CCC2(CC1)OCCO2	+	0	0	0	0	0
Cc1ccc(-c2cc(-c3ccccc3)cc(-c3ccccc3)[n+]2-c2ccccc2)cc1	+	0	0	0	-	0
COc1ccc(OC)c(C(O)C(C)N)c1 (stereo not drawn)	0	0	0	0	-	0
O=C1NC(=O)C(=Cc2coc3ccccc3c2=O)C(=O)N1	0	0	0	0	0	0
C=CCCC(NC(=O)OCc1ccccc1)P(=O)(Oc1ccccc1)Oc1ccccc1 (stereo not drawn)	-	0	-	-	0	0
COC(=O)C1=C(c2ccc(OC(F)(F)F)cc2)C[C@@H]2CC[C@H]1N2C(=O)NCC1CC1	-	126	0	0	-	0
CCCCN1C(=O)/C(=C/C=C/c2ccco2)C(=O)NC1=S	0	0	-	0	108	0
CC(C)(C)n1nnnc1C1CN=C(c2ccccc2)c2ccccc2N1 (stereo not drawn)	-	0	-	-	-	0
Cc1cccc(N2C(=O)NC(=O)/C(=C\c3cc(C)n(-c4sc5c(c4C#N)CCCC5)c3C)C2=O)c1C	0	0	0	0	60	0
COCCCn1c(N)c(C(=O)NCc2ccco2)c2nc3ccccc3nc21	+	0	0	0	0	0
Cc1cccc(N2C(=O)/C(=C/c3ccc(N4CCN(C)CC4)o3)C(=O)NC2=S)c1C	0	0	0	0	51	0
C[C@]12CCC3C(CC[C@H]4C[C@H](O)CC[C@]34C)C1CC(=O)[C@@H]2O (stereo partly drawn)	-	0	0	13	0	0
CCOC(=O)CC[C@@H]1CC[C@]2(CCCN(Cc3ccccn3)C2)O1	-	0	-	-	-	0
CCOc1cc(-c2nc3c(C)cccn3c2NCC2CCCO2)ccc1O (stereo not drawn)	+	0	0	0	0	0
O=C1Nc2ccccc2C(c2ccccc2)=NC1O (stereo not drawn)	0	0	0	0	0	0
CN1C(=O)c2ccccc2NC(=O)[C@]12O[C@@H]2c1ccccc1	+	0	0	0	-	0
Cc1c(C)c2ccc(OCC(=O)N3CCC(C(=O)O)(c4ccccc4)CC3)cc2oc1=O	-	0	0	0	-	0
c1ccc(-c2cc(-c3ccccc3)[n+](-c3ccccc3)c(-c3ccccc3)c2)cc1	0	0	0	0	0	0
SMILES	Rce1 inhib	NPR2 activator	Efflux pump mplx	V-ATPase pH	NSD2 HMT inh	NPR1 activator
O=C1NC(=O)C(=C/C=C/c2coc3ccc(Br)cc3c2=O)C(=O)N1	0	-	3.5	-	-	-
COC(=O)[C@H]1C[C@@]2(C)c3ccccc3N[C@H]2N1	-	0	-	-	-	0
COc1ccc(C(O)CNC(C)C)c(F)c1OC (stereo not drawn)	0	0	0	27	-	0
COC(=O)C1=C(c2ccc(OC(F)(F)F)cc2)C[C@@H]2CC[C@H]1N2C(=O)NCCO	-	0	0	0	-	0
N/C(=N\N=C/c1ccc(-c2ccc(O)c(C(=O)O)c2)o1)N[N+](=O)[O-]	0	0	0	0	121	0
COCCNC(=O)c1c(N)n(Cc2ccco2)c2nc3ccccc3nc12	0	0	0	0	0	0
COc1cc(/C=C/c2nc3ccccc3c(=O)n2-c2cccc(O)c2)ccc1O	0	49	0	0	0	0
Cc1ccc(-c2nc3ccc(C)cn3c2CC(=O)N(C)C)cc1	+	0	0	0	-	0
O=C1C2CC=CCC2C(=O)N1SC(Cl)(Cl)Cl (stereo not drawn)	-	0	-	-	-	0
CC(C)(C)NC(=O)CN1C(=O)[C@@H](Cc2c[nH]c3ccccc23)N=C(c2ccccc2)c2ccccc21	-	0	-	-	-	0
c1ccc(Cn2nnnc2C2CN=C(c3ccccc3)c3ccccc3N2)cc1 (stereo not drawn)	-	0	-	-	-	0

Assay outcomes from PubChem BioAssay.
